# Compounds with a hit are over-represented: about 14% of the library has one in this group of screens.
# Sm TGR block – blocks Schistosoma mansoni thioredoxin glutathione reductase; purified TGR, DTNB reduction, TNB absorbance 405 nm; 3% of 360,000 active; Potency, µM (top dose mostly 114 µM), hits mostly inhibitors; AID 485364; Q962Y6; further: nearly all actives have a fitted effect of over 60% in size
#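 First, TGR (20 nM dispensed) and NADPH were mixed with compound. Second, a 15 min room-temperature incubation followed. Third, further NADPH and then DTNB were added to start the reaction. Finally, TNB absorbance was monitored kinetically.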
# Pf growth 96h – inhibits malaria parasite growth, 96 h. 6.9% of 320,000 active. P. falciparum luciferase reporter growth, 96 h. Potency, µM (titrated, usually from 28.7 µM), most hits filed as inhibitors
#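 P. falciparum expressing integrated firefly luciferase, in erythrocytes at 2% hematocrit, 0.05% parasitemia, incubated with compounds 96 h at 37 C, 5% CO2. Growth inhibition read as loss of luminescence; two-generation exposure targets delayed-death apicoplast inhibitors.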
# HCMV antiviral – inhibitors of human cytomegalovirus. HFF cells, HCMV-luciferase reporter, 72 h; hits give low values. activity change, negative = inhibition, % at 57.5 µM. 4.5% of 410,000 active; in the data active means activity change below about -60%; inconclusive means no clear call, values can overlap the other calls; inactive means above about -39%
#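 After 16 h attachment at 37C, HFF cells received test compound and HCMV-luciferase (1 PFU/cell); reporter luminescence read 72 h later, data normalized against buffer-only and known inhibitor Salinomycin.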
# FBPA Giardia inh – inhibitors of Giardia lamblia fructose-1,6-bisphosphate aldolase; purified Giardia FBPA; A8B2U2; 0.71% of 290,000 active; Potency, µM (highest dose often 59.6 µM), most hits filed as inhibitors; further: nearly all actives have a fitted effect of over 55% in size
# Target sequence (A8B2U2 whole entry, looked up): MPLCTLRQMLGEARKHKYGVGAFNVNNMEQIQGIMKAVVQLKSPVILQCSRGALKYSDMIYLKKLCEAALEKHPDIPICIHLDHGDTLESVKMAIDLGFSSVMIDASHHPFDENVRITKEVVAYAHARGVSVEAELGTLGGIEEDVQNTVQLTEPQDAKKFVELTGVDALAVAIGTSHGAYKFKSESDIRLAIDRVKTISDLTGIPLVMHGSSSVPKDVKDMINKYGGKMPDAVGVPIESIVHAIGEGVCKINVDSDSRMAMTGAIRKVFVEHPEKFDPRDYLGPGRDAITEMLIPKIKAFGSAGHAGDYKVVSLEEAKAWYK
#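 Giardia FBPA (40 nM reagent) was preincubated 10 min at RT with compound (up to 57.5 uM final), then substrate plus GAPDH/TPI/NAD/arsenate coupling system with diaphorase/resazurin was added; resorufin fluorescence (525/598 nm) was read after 20 min.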
# Pf growth 48h – inhibits P. falciparum growth in the first generation, 48 h; Potency, µM (highest dose often 28.7 µM), most hits filed as inhibitors; 5.9% of 310,000 active; P. falciparum luciferase growth in erythrocytes, 48 h
#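 A one-generation exposure of luciferase-tagged malaria parasites in RPMI 1640/Albumax erythrocyte culture, 37 C and 5% CO2. Inhibition is inferred from decreased luminescence after adding detection reagent.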
# Numbers stand for hits; – = inactive; ? = inconclusive; · = not tested or not shown; [ ] = remark or other dose. Unless noted, the call rests on the fitted dose curve; in most records, active means well fitted curve in the direction sought with a large enough effect; inconclusive means small, poorly fitted or top-dose-only effect, or another doubt; inactive means no such curve, though single readings can be large; an effect the other way counts as inactive or inconclusive.
SMILES,Sm TGR block,Pf growth 96h,HCMV antiviral,FBPA Giardia inh,Pf growth 48h
Cc1nc2ccc(C(=O)NCCCn3ccnc3)cn2c1N(C)C(=O)CCc1ccccc1,·,·,–,·,·
COc1ccc(Cc2nnc(NC(=O)Nc3ccc(C)cc3)s2)cc1OC,–,–,–,–,–[0.00184 µM]
Cn1c(=O)n(CCOc2ccccc2Cl)c2ccccc21,–,–,–,–,?
COc1cccc(-c2ccnc3c(-c4ccc(F)cc4)c(C)nn23)c1,–,·,–,·,·
COc1ccc(S(=O)(=O)N2CCOCC2)cc1NC(=O)c1cc2c(s1)CCCC2,–,–,-69,–,–
CCOC(=O)C(CC)Sc1ccc2nnc(CCNS(=O)(=O)c3ccccc3)n2n1 (stereo not drawn),–,?,-102.7,–,–
COc1ccc(S(=O)(=O)N(C)C[C@@H]2Oc3cc(C#CC4CCCCC4)ccc3S(=O)(=O)N([C@@H](C)CO)C[C@@H]2C)cc1,·,·,–,·,·
O=C(CCS(=O)(=O)c1ccc(Cl)cc1)Nc1ccc(F)cc1,–,10µM,–,–,–
CCOC(=O)C1=C[C@@H](C2CCCCC2)N(S(=O)(=O)c2ccc([N+](=O)[O-])cc2)[C@H]1c1ccccc1,·,·,-77,·,·
O=C(NCc1ccccc1)C(c1ccc(O)cc1)N(C(=O)c1cnccn1)c1ccccc1 (stereo not drawn),–,–,–,–,–
CCOc1ccc(NC(=O)CSc2nccn2C2CCCC2)cc1,–,·,–,·,·
CCN1CCN(c2ncc(C(=O)N3CCCc4ccccc43)c3ccccc23)CC1,–,12µM,–,–,?
CCCCN(CC)CCNC(=O)C1c2cc(OC)c(OC)cc2C(=O)N2CCc3ccccc3C12 (stereo not drawn),–,10µM,–,–,?
COC(=O)C1=C(c2ccc(C(C)=O)cc2)C[C@@H]2CC[C@H]1N2C(=O)NCC1CC1,22µM,–,·,·,–
Cc1ccc(-c2noc(CCCC(=O)Nc3cccnc3)n2)cc1,–,?,-63,–,?
O=[N+]([O-])c1c(Nc2ccccc2)ccc2nonc12,–,?,–,–,–
CCS(=O)(=O)c1nc(S(=O)(=O)c2ccc(Cl)cc2)c(NCCCN2CCOCC2)s1,–,12µM,–,·,–
CC(=O)OC(C)C1C2=C(C(=O)CC1(C)O)C(=O)c1c(ccc(-c3ccc4c(c3O)C(=O)C3=C(C4=O)C(C(C)OC(C)=O)C(C)(O)CC3=O)c1O)C2=O (stereo not drawn),·,·,-68,·,·
CCOc1cc(N2CCOCC2)c(OCC)cc1NC(=O)c1ccccc1C,–,–,–,–,?
O=C(CN1C(=O)COc2ccc(S(=O)(=O)N3CCCC3)cc21)NCc1ccccn1,–,–,–,–,–
COc1ccc2ncn(-c3ccccc3)c2c1,–,?,?,–,–
Cc1cn2c(=O)c(C(=O)NCc3ccc4c(c3)OCO4)cnc2s1,–,–,–,·,–
O=C(COc1cccc2cccnc12)NNC(=S)Nc1ccccc1,–,0.66µM,·,–,–
Cc1ccc(-n2nc(C(=O)N(C)c3ccccc3Cl)c3c4ccccc4n(C)c3c2=O)cc1,–,·,–,·,·
COc1ccc(/C=C2\Oc3cc(OCC(N)=O)ccc3C2=O)cc1OC,–,–,–,–,–
SMILES,Sm TGR block,Pf growth 96h,HCMV antiviral,FBPA Giardia inh,Pf growth 48h
Cc1cc(C(=O)CN2C(=O)C(=O)N(Cc3ccccc3)C2=O)c(C)n1Cc1ccccc1,·,·,–,·,·
Nc1nc(/C(=C/CC(=O)O)C(=O)NC2C(=O)N3C(C(=O)O)=CCSC23)cs1 (stereo not drawn),·,–,·,?,–
CC(C)NC(=O)NS(=O)(=O)c1cnccc1NC1CC2CCC1C2 (stereo not drawn),–,–,–,–,–
COc1ccc(C(=O)C2CCCN(C(=O)c3cc(C4CC4)[nH]n3)C2)c(C)c1 (stereo not drawn),–,15µM,–,–,–
CC(C)OC(=O)c1c2nc3ccccc3nc2n2c1[nH]c(=O)c1ccccc12,–,6.6µM,·,–,–
COc1ccc(OC)c(S(=O)(=O)NCC(c2cccs2)S(=O)(=O)c2ccc(F)cc2)c1 (stereo not drawn),0.32µM,·,?,·,·
CCOC(=O)N1C(=O)C[C@H](C(=O)N2CCOCC2)[C@H]1c1ccc(OC)cc1,·,·,–,·,·
O=C(CC1C(=O)NCCN1Cc1cccc(Oc2ccccc2)c1)NCc1cccnc1 (stereo not drawn),?,?,–,–,–
CCC1(O)CC2CN(CCc3c([nH]c4ccccc34)C(C(=O)OC)(c3cc4c(cc3OC)N(C=O)C3C(O)(C(=O)OC)C(OC(C)=O)C5(CC)C=CCN6CCC43C65)C2)C1 (stereo not drawn),·,·,-88,·,·
COC(=O)c1ccc2cc(OC)cc([N+](=O)[O-])c2n1,·,·,–,·,·
COCCCN1C(=O)C(CC(=O)NC2CCCC2)CC(C(=O)N2CCOCC2)=C1C (stereo not drawn),·,·,–,·,·
CCCC1=Nc2cc(C(=O)N3CCN(c4ccccn4)CC3)ccc2Sc2ccc(C)cc21,–,?,–,–,9.3µM
Cc1cc2oc(=O)cc(C)c2c2occ(-c3ccc(Cl)cc3)c12,–,·,–,·,·
O=C(CCCCn1c(=O)c2ccccc2n(CC(=O)Nc2cccc(F)c2)c1=O)NCCc1ccccc1,–,·,–,·,·
Cc1sc2nc3c(C(=O)N4CCCC4)cc(C(=O)c4ccccc4O)cn3c(=O)c2c1C,–,?,–,–,13µM
CC(=O)NC12CC3CC(C)(C1)CC(NC(C)=O)(C3)C2,–,–,-69,–,·
O=C(CSc1ccc(C(F)(F)F)cc1[N+](=O)[O-])N1CCOCC1,–,?,–,–,–
CCCCOc1ccc(N2C(=O)C(C)CNC2=S)cc1 (stereo not drawn),·,·,-99,·,·
OC[C@@H]1OC(O)[C@H](O)[C@H](O)[C@H]1O (stereo partly drawn),·,·,·,–,·
O=C(c1ccc2c3c(cccc13)CC2)C1CCCN(Cc2cccnc2)C1 (stereo not drawn),–,?,–,–,1.7µM
CCOC(=O)N1CCN(C(=O)c2[nH]c(C(F)(F)F)nc2-c2ccccc2)CC1,·,·,–,·,·
N#Cc1c(C(F)(F)F)cc(-c2cccs2)nc1SCC(=O)Nc1cccc(Br)c1,–,·,-70,·,·
COc1ccc(CNCC(O)(c2ccccc2)c2ccccc2)cc1,–,–,–,–,–
Cc1ccc(/C=C2/NC(=O)N(Cc3ccccc3)C2=O)o1,22.4µM,–,–,?,–
COc1cccc(NC(=O)CC2C(=O)OCCN2Cc2ccccc2)c1 (stereo not drawn),–,·,–,·,·
SMILES,Sm TGR block,Pf growth 96h,HCMV antiviral,FBPA Giardia inh,Pf growth 48h
CC(=O)NCc1cc(Cl)c2cccnc2c1O,–,–,·,·,?
Cc1cccc(CNC(=O)c2ccc(-c3nc(CS(=O)(=O)c4ccccc4)c(C)o3)cc2)c1,?,·,–,·,·
COc1ccc([N+](=O)[O-])cc1NC(=O)Cc1ccc(Cl)cc1,–,10.4µM,–,–,–
COC(=O)[C@]1(CC(C)C)N[C@H](c2ccc(-c3ccc(C(C)=O)cc3)cc2)[C@@H]2C(=O)N(C)C(=O)[C@@H]21,·,·,–,·,·
COc1ccc(Cn2c(/C=C/c3ccccc3)nc3ccccc32)cc1,–,–,–,–,–
CC(C)C[C@H](N)c1nnc(S(=O)(=O)Cc2ccc(F)cc2)o1,1µM,?,·,–,–
Cc1cccc(CC(=O)NCCS(=O)(=O)N2CCN(c3cccc(Cl)c3)CC2)c1,–,–,–,·,?
CC(C)(C)OC(=O)[C@H](Cc1ccccc1)NC(=O)c1[nH]cnc1C(=O)N[C@@H](Cc1ccccc1)C(=O)OCc1ccccc1,–,?,–,–,?
CN(C)c1ccc(-c2nc3ccccn3c2Nc2ccc3c(c2)OCCO3)cc1,–,·,-95.9,·,·
